Mcl1-Noxa inh: Mcl-1/Noxa binding inhibitors, primary screen, biochemical, TR-FRET, 1536-well; Induced myeloid leukemia cell differentiation protein Mcl-1 (Homo sapiens), Q07820; TR-FRET Mcl-1/Noxa peptide binding, 2 h; inhibition, % at 21.7 µM; hit rate 1.5% among 220,000; AID 1022, 2008;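 active means compounds that cut the protein-peptide binding signal by more than 50% relative to plate controls in a single-dose test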;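 further: His-tagged Mcl-1 with rhodamine Noxa BH3 peptide and terbium anti-His antibody; 0% = Mcl-1 plus Noxa peptide wells and 100% = peptide-only wells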
Target sequence (Q07820 whole entry, looked up): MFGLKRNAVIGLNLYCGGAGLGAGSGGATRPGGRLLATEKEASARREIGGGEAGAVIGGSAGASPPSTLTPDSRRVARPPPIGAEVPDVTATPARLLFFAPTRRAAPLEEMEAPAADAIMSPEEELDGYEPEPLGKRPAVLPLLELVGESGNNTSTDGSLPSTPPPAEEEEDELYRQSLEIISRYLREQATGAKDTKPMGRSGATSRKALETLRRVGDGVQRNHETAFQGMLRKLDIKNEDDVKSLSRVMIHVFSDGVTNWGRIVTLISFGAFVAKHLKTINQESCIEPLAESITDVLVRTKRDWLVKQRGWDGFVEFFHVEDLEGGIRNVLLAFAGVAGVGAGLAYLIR
Bim-Mcl-1: inhibitors of Bim peptide binding to Mcl-1, primary screen, biochemical, bead-based flow cytometry, multiplex | Bim peptide-Mcl-1 binding | inhibition, % at 10 µM | hit rate 0.1% among 190,000; in the data active means inhibition above about 40%;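 further: 0% = no compound tracer wells and 100% = peptide blocker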
Mcl1 Bid PPI: Mcl-1/Bid binding inhibitors, primary screen, biochemical, TR-FRET, 1536-well; Induced myeloid leukemia cell differentiation protein Mcl-1 (Homo sapiens), Q07820; TR-FRET Mcl-1/Bid-Dy647 peptide binding; inhibition, % at 21.7 µM; hit rate 0.97% among 220,000;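 active means compounds that cut the binding signal by more than half at the single screening dose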;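 further: His-tagged Mcl-1 with europium anti-His antibody binding Bid BH3 peptide; 0% = Mcl-1 plus peptide wells and 100% = peptide-only wells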
m-calpain inh: inhibitors of pig calpain II, primary screen, biochemical, fluorogenic peptide substrate, 1536-well. purified calpain II, 30 min. inhibition, % at 16 µM. hit rate 0.37% among 220,000;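 active means inhibition above about 50%, limit read from the data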
L929 necroptosis: inhibitors of zVAD-triggered necroptosis, primary screen, L929 cells. hit rate 0.38% among 220,000. viability rescue, % at 10 µM. L929 zVAD necroptosis rescue, ATP luminescence, 24 h; with zVAD 60 µM;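 active means activation, scaled between plate controls, above about 75%, limit read from the data; inactive means activation under that limit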;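 further: 0% = zVAD with DMSO and 100% = DMSO alone without zVAD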
TNF necrop inh: inhibitors of TNF-alpha triggered necroptosis, primary screen, cell-based, Jurkat FADD-/-, single concentration; Jurkat FADD-/- TNF necroptosis rescue, ATP luminescence, 24 h; 0 = TNF only, 100 = no-TNF cells; activation (protection from cell death), % at 10 µM; AID 463075, 2010; hit rate 0.068% among 220,000;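 active means activation, meaning protection from cell death, of at least 50% relative to plate controls; inactive means activation below 50%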;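 further: necroptosis triggered by 40 ng/mL TNF-alpha added together with compound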
* = called active by the depositor; i = inactive; nt = no result shown. Rows were chosen to be rich in hits. Some 2.8% of all compounds tested hit in one or more screens of this group.

SMILES	Mcl1-Noxa inh	Bim-Mcl-1	Mcl1 Bid PPI	m-calpain inh	L929 necroptosis	TNF necrop inh
O=C(CSCC(=O)N1CCCCC1)OCC(=O)c1c[nH]c2ccccc12	9	3	-33	-11	0	-1
COc1ccc(CCn2c(=S)[nH]c3cc(C(=O)NCc4ccco4)ccc3c2=O)cc1OC	8	-3	52*	-106	0	-4
COc1ccc(N2C(=O)CC(S/C(N)=N/N=C/c3ccnc4ccccc34)C2=O)cc1 (centres undefined)	35	-3	81*	-104	28	1
O=C(/C=C/c1ccc2c(c1)OCO2)Nc1ccc(Cl)cn1	17	-2	63*	-52	32	16
CCOCc1c(C(=O)NC2CCCCCC2)oc2ccccc12	-16	-3	-17	32	1	0
COC/C=C/C1=CC2=CC(=O)C(C)(OC(=O)c3ccco3)C(=O)C2=CO1 (centres undefined)	93*	nt	-18	-53	1	-1
CCCCC[C@H](O)/C=C/[C@@H]1[C@@H](C/C=C\CCCC(=O)O)[C@@H](O)C[C@H]1O	10	-2	-1	27	34	-8
Cc1cc(NC(=O)c2ccc3c(c2)C(=O)N(CCC(C)C)C3=O)no1	13	11	9	53*	-1	-1
Cc1ccc(C(=O)/C=C/c2cn(CC(O)CN3CCOCC3)c3ccccc23)cc1 (centres undefined)	6	-32	-66	-52	77*	4
O=C(Nc1cccc(Cl)c1Cl)c1cc(S(=O)(=O)NCCc2ccccc2)ccc1F	15	-3	-4	-34	nt	1
CN(C)S(=O)(=O)c1ccc(C(=O)NCCN2C(=O)S/C(=C\c3cccnc3)C2=O)cc1	15	0	-14	-33	3	0
CC(C)(C)Cc1nnc(NC(=O)Cc2cccs2)s1	60*	-6	-30	-91	4	0
CC(=O)c1c(C)[nH]c(C(=O)OCc2c(F)cccc2Cl)c1C	1	-1	-11	3	1	-1
O=C(Cn1c(=O)n(-c2ccccc2)c(=O)n1CC(=O)N1CCCCC1)N1CCCCC1	13	4	-21	50*	0	1
COc1ccc(N2CCC(CNC(=O)Nc3ccc(Cl)cc3)C2)cc1 (centres undefined)	76*	2	-55	-24	7	2
CCN1CCN(Cc2ccc(NC(=O)c3ccc(C)c(NC(=O)c4ccno4)c3)cc2C(F)(F)F)CC1	12	nt	-35	-13	75	10
Cc1cc(C(=O)NCCCN(C)C)c2ccccc2n1	1	52*	2	26	-1	0
COc1ccccc1Cc1nc2ccccc2n1S(=O)(=O)c1ccc(Cl)cc1	0	0	59*	-2	0	12
CCOC(=O)c1sc(/N=C/c2ccc(O)cc2O)cc1C	57*	-1	-48	-34	-1	0
CCC(C)c1ccc(OCC(=O)O)cc1 (centres undefined)	5	-3	-23	12	0	-1
CC(=O)c1ccc(-n2c(-c3cc(-c4ccco4)[nH]n3)n[nH]c2=S)cc1	63*	-5	-91	-64	0	0
O=C(/C=C/c1ccco1)NC1=NCCS1	16	0	-75	-15	1	1
O=C(COC(=O)c1ccco1)NCc1ccc(F)cc1	5	0	-31	-7	1	0
COc1ccc(/C=N/NC(=O)c2ccc(O)cc2O)cc1CSc1ccccn1	98*	0	-20	-15	1	-1
Cc1cc(C)nc(SCc2ccc(F)cc2)n1	11	-7	0	-12	2	-1
SMILES	Mcl1-Noxa inh	Bim-Mcl-1	Mcl1 Bid PPI	m-calpain inh	L929 necroptosis	TNF necrop inh
COc1ccc(CNC(=O)c2n[nH]c3ccccc23)cc1OC	5	0	55*	23	0	0
CC(C)(C)C(=O)NNc1nc(-c2ccccc2)c2cc(Br)ccc2n1	-4	-3	97*	2	0	3
N#Cc1c(Nc2cccc(F)c2)sc2c(O)cc(=O)[nH]c12	54*	3	-136	14	1	0
CC(C)C1Nc2ccc(C(=O)O)cc2C2C=CCC21 (centres undefined)	42	1	-57	-25	9	0
Cn1c(SCC(=O)O)nnc1-c1ccc(NC(=O)c2ccc(Cl)c(Cl)c2)cc1	9	nt	-9	-2	0	4
Cc1ccc(CNC(=O)CCS(=O)(=O)c2cccc3nonc23)cc1	4	-1	93*	-25	-1	1
O=[N+]([O-])c1cccc(-c2nnc(-c3ccc4c(c3)OCO4)o2)c1	62*	1	60*	-5	1	0
O=C(CCSc1ccccc1)NC(=O)COC(=O)C1CCCCC1	16	1	-13	60*	4	-1
Cc1cc(NC(=S)N(Cc2cccc(Br)c2)CC2CCC(C(=O)O)CC2)ccc1Cl (centres undefined)	24	-2	-36	53*	-1	-1
COC(=O)c1ccccc1NC(=O)COC(=O)/C=C/c1ccco1	9	-2	95*	21	0	0
Cc1nn(-c2ccccc2)c2sc(-c3n[nH]c(=S)o3)cc12	67*	5	-16	i	21	2
CCCN1CNC(=S)N(c2cc(C)ccc2C)C1	4	-1	-29	-17	0	-2
COc1cc2c(cc1OC)C(C(=O)N1CCN(c3ccccc3)CC1)C(c1cccs1)N(C)C2=O (centres undefined)	-3	-114	-79	-34	1	-2
COc1ccc2c(c1)c(=O)oc1cc(O)ccc12	6	0	-10	-47	1	-1
O=C(CN1CCN(Cc2ccccc2Cl)CC1)N/N=C/c1ccccn1	69*	nt	-19	9	-1	-1
COc1ccc(/C=C2\C(=O)NC(=S)N2C(=O)c2ccc(C)cc2)cc1	77*	-2	56*	-76	nt	4
Cc1cc(C)c2cc3c(N)c(C(=O)Nc4c(C)[nH]c(=O)[nH]c4=O)sc3nc2c1	54*	-24	-28	-74	3	1
CN1CCN(c2ccc(Cl)cc2NC(=O)c2ccc(S(=O)(=O)N3CCCCCC3)cc2)CC1	74*	0	-45	-123	0	-2
CSC1=C(C#N)C(=O)NC(c2ccc(Cl)cc2)S1 (centres undefined)	10	nt	-45	29	-1	-15
